Screens as filed in PubChem.
This excerpt belongs to a sample that is enriched for hits.
Pf Dd2 inh: Plasmodium falciparum Dd2 growth inhibition; P. falciparum Dd2 growth, SYBR Green, 72 h; Potency, µM (titrated, usually from 28.9 µM), inactives show at the highest dose activity, negative = inhibition, hits mostly inhibitors; 120,000 compounds, 4.3% hits; AID 1347417; active means well fitted inhibition curve with a large enough effect;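 further: plate controls were DMSO vehicle for no effect and reference drug for full effect; nearly all actives have a fitted effect of over 65% in size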
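Infected erythrocytes (Dd2, 0.3% parasitemia, 2.5% hematocrit final) are added to compound in RPMI-1640/Albumax II medium, grown 72 h at 37C in low oxygen, then lysed with saponin/Triton-X containing SYBR Green and read by fluorescence.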
* hit, by the source's call; i = inactive; [ ] = another dose, or the depositor's remark. Potency means the concentration at half of the fitted maximal effect.

SMILES | Pf Dd2 inh
O=C(Cc1ccsc1)Nc1cccc(-c2nnc3n2CCCC3)c1 | 8.91µM*
O=C1NC(=NC2CCCCC2)C2(CCCN(Cc3cccnc3)C2)N1c1cccnc1 (stereo not drawn) | 4.8%
COc1cc(C(=O)N2CCC(c3nc4ccccc4s3)CC2)cc(OC)c1OC | 96.2%
CNC(=O)[C@@H]1CN(C(=O)c2ccncn2)C[C@H]1c1n[nH]c(C)n1 | i
Cc1cc(C(=O)N2C[C@@H](CO)[C@H](c3ccccn3)C2)nn1C | 26.6%
CCn1c(CO)nnc1C1CC(NC(=O)CCc2n[nH]c3c2CCCC3)C1 (stereo not drawn) | -3.7%
CN(Cc1cccnc1)C(=O)CCC1CCCN(S(=O)(=O)c2ccccc2)C1 (stereo not drawn) | -22.7%
COC(=O)c1cc(NC(=O)c2ccc3c(c2)N(Cc2cccc(Cl)c2)C(=O)c2ccccc2S3=O)cc(C(=O)OC)c1 (stereo not drawn) | 3.16µM*
O=C(NC[C@H]1OC[C@@H](NC2COC2)[C@@H]1O)c1ccncc1 | 22.8%[44.1 µM]
Cc1ccc(C(=O)NC[C@H]2C[C@@H]3CCN2C[C@@H]3c2cc(-c3ccccc3Br)nc(C)n2)cc1 | -8.7%
Cc1cccc(C)c1NC(=O)c1ccc2c(c1)nnn2C1CCCC1 | 9.7%
COc1ccc(-c2noc([C@@H]3CCCN3C(=O)Cc3ccccc3)n2)cc1OC | i
COc1ccc(C2Cn3cnc(C(=O)N4CCC(C(=O)Nc5ccc(C)cc5)CC4)c3CO2)cc1 (stereo not drawn) | -19.8%
Cc1ncccc1C(=O)N1CC(Oc2ccccc2-c2nc(-c3ccccc3)no2)C1 | 11.2µM*
CC(C)C(=O)N1Cc2ccccc2CC2(CCCCN2Cc2ccncc2)C1 (stereo not drawn) | 8.91µM*
NC(=O)C1CCN([C@H]2[C@@H]3OC[C@@H](O3)[C@@H](NCc3ccncc3)[C@@H]2O)CC1 | 16.6%[44.1 µM]
O=C(C1CC(=O)N(c2n[nH]c3cc(Br)ccc23)C1)N1CCSCC1 (stereo not drawn) | -11.6%
COC(=O)c1scc(-c2ccc(C)cc2)c1S(=O)(=O)N1CCN(c2ccc(C)cc2C)CC1 | -7.7%
CCn1cc(C(=O)N2C[C@H](c3cccc(OC)c3)[C@@H]3[C@H]2C2CCN3CC2)cn1 | -12.1%
CN1CCN(Cc2cnn(-c3cccc(Cl)c3)c2)CC1CCO (stereo not drawn) | 14.1µM*
Cc1cccc(CN2C(=O)CN=C(c3ccccc3)c3ccccc32)c1 | -14.2%
CN(C)CCNC(=O)C1(CCO)CC12CCOCC2 (stereo not drawn) | 28.2%
Cc1c(F)cccc1NC(=O)Nc1cccc(-c2nnc3n2CCCC3)c1 | i
Cc1ccccc1CN1CCC(CNc2ncnc3onc(-c4ccc(Cl)cc4)c23)CC1 | 8.91µM*
CC(C)c1noc(-c2cn(C3CCN(C(=O)C4(c5ccccc5)CC4)C3)nn2)n1 (stereo not drawn) | i
SMILES | Pf Dd2 inh
C[C@@]1(O)CCN(Cc2ccc(C#N)cc2)C[C@H]1N1CCCC1 | 22.1%[5.79 µM]
Cn1nc(C2CCN(C(=O)c3ccccc3)CC2)[nH]c1=O | 7.7%[44.1 µM]
O=C(CC1CCCN(c2cnn(CC3CC3)c(=O)c2)C1)NCc1cccs1 (stereo not drawn) | -22.8%
COC(=O)c1scc(-c2ccc(C)cc2)c1S(=O)(=O)N1CCN(c2ccccc2)CC1 | 0.0%
O=S(=O)(c1cc(F)cc(F)c1)N1CCCC(Cn2c(C3CC3)nc3cccnc32)C1 (stereo not drawn) | i
COc1ccc(NC(=O)Cc2ccc(N(Cc3ccc(C)cc3)C(=O)c3ccco3)cc2)cc1 | 4.47µM*
Fc1ccccc1CN1CCOC[C@H](Oc2cnccn2)C1 | -15.7%[44.1 µM]
CCOC(=O)C1(Cc2cccc(OC)c2)CCCN(C(=O)COc2ccccc2)C1 (stereo not drawn) | -14.5%
CC1(C(=O)N2CCC(c3ccccc3)CC2)CCc2cnc(Nc3ccncc3)nc21 (stereo not drawn) | 10µM*
CCNC(=O)c1cccc2c1CCN2C(=O)Nc1ccc(C)cc1 | i
C=C[C@H]1CN2CC[C@H]1C[C@@H]2CNC(=O)c1ccc(-c2ccccc2)cc1 | -24.7%[44.1 µM]
O=C(Nc1nncs1)C1CC(=O)N(c2n[nH]c3cccc(F)c23)C1 (stereo not drawn) | -19.7%
Cc1onc(-c2cnn(C)c2NCc2ccccc2)c1C(=O)N1CCN(CCO)CC1 | i
COCCN1CCCCCC(O)c2cc(C(=O)NCCCc3ccccc3)ccc21 (stereo not drawn) | -24.0%
CCNC(=O)NC[C@H]1C[C@@H]2CCN1C[C@@H]2c1cc(-c2ccc(OC)c(OC)c2)nc(C)n1 | -19.7%
O=S(=O)(Cc1ccccc1)N1CCC(Oc2ccc(-c3noc(C4CC4)n3)cc2)C1 (stereo not drawn) | i[5.79 µM]
COc1ccc(CCN2CC(C(=O)NCCc3ccc(C)cc3)CC2=O)cc1OC (stereo not drawn) | 24.1%
O=C(CCc1c[nH]c2ccccc12)N1CCC(Oc2ncccc2C(=O)N2CCOCC2)C1 (stereo not drawn) | i
COc1ccc(C2C=C(c3ccccc3)Nc3nc(NC(=O)/C=C/c4ccccc4OC)nn32)cc1 (stereo not drawn) | 10µM*
COc1cccc(S(=O)(=O)N2CCC(Cc3nncn3C)CC2)c1 | -3.8%
COc1cccc(CC(=O)N2CCC(c3n[nH]c(=O)n3Cc3ccc(F)cc3)CC2)c1 | -3.8%
COc1cc(OC)cc(C(=O)N2CCC[C@H]2c2nc(-c3ccc(OC)c(OC)c3)no2)c1 | 14.1%
COCCNC(=O)c1nc(-c2ccc(F)cc2)c2ccccn12 | i
O=C(O)c1cccc(-c2cnc3ccccc3c2)c1 | 31.5%[44.1 µM]
C[C@]1(CO)[C@H]2Cc3sc(-c4ccsc4)nc3[C@@H](CC(=O)NCc3ccco3)[C@]2(C)CC[C@H]1O | -23.5%
SMILES | Pf Dd2 inh
c1cc(-c2cc3c(ccn3Cc3ccncc3)c(N3CCOCC3)n2)cc(N2CCOCC2)c1 | i
COc1cccc(Cc2nc(C3CC(=O)N(Cc4ccccc4OC)C3)no2)c1 (stereo not drawn) | i
CCCc1ccc(S(=O)(=O)N2CCC(c3c[nH]c4c(C)cccc34)CC2)cc1 | -24.5%
COc1ccc2nc([C@H]3CCN(Cc4ccc(C(=O)O)cc4)C3)[nH]c2c1 | -14.8%[44.1 µM]
COc1ccc2nc([C@H]3CCN(CCCc4ccccc4)C3)[nH]c2c1 | 11.2µM*
COc1cccc(CN2C(=O)C3(CCOCC3)CC2c2nnnn2C(C)(C)C)c1OC (stereo not drawn) | i
O=C(Cc1ccc(Cl)cc1)Nc1ccc2oc(-c3ccccc3F)nc2c1 | i
COc1ccc(C(CNC(=O)c2oc3cc(C)c(Cl)cc3c2C)N2CCCCC2)cc1 (stereo not drawn) | 1.3%
COc1ccc2nc([C@H]3CCN(C(C)C)C3)[nH]c2c1 | 31.6µM*
CC1=C[C@@H](CNC(=O)CCCC(=O)O)[C@H](C(C)C)C[C@H]1Cc1nc2ccc(Cl)cc2[nH]1 | -5.5%
Cc1c(C(=O)NCc2cncn2CC(C)C)oc2c(F)cccc12 | -27.8%
O=C(c1ccncc1)N1CCC(Oc2ccccc2-c2nc(-c3ccccc3)no2)C1 (stereo not drawn) | -12.0%
O=C(CCC[C@@H]1[C@H]2CCCN3CCC[C@@H](CN1Cc1cccnc1)[C@@H]23)NCCN1CCOCC1 | -9.0%
C#CCNC(=O)C[C@@H]1c2nc(NC(=O)C(C)(C)C)sc2C[C@@H]2[C@](C)(CO)[C@H](O)CC[C@]21C | i
CCC(CC)C(=O)NCCc1noc(C)n1 | 1.4%
COc1ccc(C(=O)N2CCC(N3CC4CCCN4C3=O)CC2)cc1 (stereo not drawn) | 16.4%
C=CCCC(CN1CCCOCC1)Oc1ccc(-c2ccccc2)nn1 (stereo not drawn) | 14.1µM*
CNC(=O)N1CC(c2noc(C3CCCN3C(=O)c3ccc(C)s3)n2)C1 (stereo not drawn) | -12.4%
